These entries were drawn from the full list.
aSyn UTR act – Activators working through SNCA 5'UTR binding (MLPCN); activity score, % (tested at 7.5 µM), hits read low; 300,000 compounds, 7.1% hits; alpha-synuclein 5'UTR reporter, activators screen; in the data active = activity score below about -60%
Starred values were filed as active, the others as inactive.

SMILES	aSyn UTR act
Cc1ccc2c(c1)COc1c3ccc(C(=O)NCC4CC4)cc3nn1-2	-177*
CCOc1ccc(N/C(C)=C\C(=O)c2ccc3c(c2)OCCO3)cc1	-133*
CCC(C)(C)NC(=S)Nc1ccc(-c2nc3ccc(C)cc3s2)cc1	-79*
COc1ccccc1-n1cc2ccc([N+](=O)[O-])cc2n1	-119*
Nc1cccc2nc3ccccc3cc12	101
COc1ccc(-c2nc3ncccn3c2Br)cc1	-148*
Cc1ccccc1C(=O)Nc1ccc(Br)cn1	-77*
Cc1cccc(N=Nc2cn[nH]c2-c2ccco2)c1	-125*
COc1ccc(/C=N/Nc2ccccn2)cc1OC	-114*
CCc1nnc(NC(=O)c2ccc(N(C)S(=O)(=O)c3ccccc3)cc2)s1	-129*
O=C(COc1ccc(Cl)cc1)Nc1cccc(-c2ccc(N3CCOCC3)nn2)c1	-71*
COc1ccccc1OCCn1nnc2ccccc21	-101*
CC(=O)Nc1sc(C)c(C)c1C(=O)OCCOc1ccccc1	-130*
COc1ccc2c(c1)sc1nc(-c3ccccc3)cn12	105
C/C(=N\NC(=O)c1nn(C)c(C)c1Br)c1ccc(NC(=O)c2ccc(C)s2)cc1	-149*
CSc1nsc(SCC(=O)Nc2nc3ccccc3s2)n1	-71*
O=C(COc1ccc(Cl)cc1Cl)Nc1ccccc1F	-175*
CC1CC1c1ccc(/C=C(\C#N)C(=O)Nc2ccccc2Cl)o1 (stereo not given)	-192*
Cc1nnc(NC(=O)c2ccc(S(=O)(=O)C(F)F)cc2)s1	-78*
COc1ccccc1NC(=O)COc1ccc(C(F)(F)F)cc1[N+](=O)[O-]	-73*
Cc1ccc(Nc2ncccc2C(N)=O)cc1[N+](=O)[O-]	-201*
O=C(Nc1ccc(N2CCCCC2)cc1)C(Cl)c1ccccc1 (stereo not given)	-236*
CSCC(=O)N1CCc2ccc(NC(=O)c3ccccc3Cl)cc2C1	-117*
O=C(Nc1ccc(-c2nnn(CC(=O)N3CCN(C(=O)c4ccco4)CC3)n2)cc1)c1ccccc1F	-71*
CCOc1cc(/C=N/Nc2ncnc(Cl)c2N)ccc1O	-89*
SMILES	aSyn UTR act
COc1ccc(NC(=S)N2CCc3ccccc32)cc1OC	-83*
N#Cc1cc2cc3c(cc2nc1N1CCCCC1)OCCO3	-222*
CCOC(=O)C(CC)(CC)C(=O)/C=C/c1cccc(Br)c1	-74*
O=C(O)c1ccc(N/N=C2/CCCc3ccccc32)cc1	-82*
CC1CC1C(=O)Nc1nc(-c2cccs2)c(-c2cccs2)s1 (stereo not given)	-71*
COc1ccccc1C(=O)NNC(=S)NC(=O)c1sc2ccccc2c1Cl	-138*
COc1cc2nc(CN(C)Cc3ccc(OC)c(OC)c3OC)[nH]c(=O)c2cc1OC	-90*
O=C(/C=C/c1ccc(Cl)cc1)N1CCOCC1	-76*
CC1CCCCC1NC(=O)Cn1nnc2ccccc2c1=O (stereo not given)	61
Cc1ccc(C(=O)N(C)c2ccc(OCC(=O)N3c4ccc(C)cc4C4CN(C)CCC43)cc2)cc1 (stereo not given)	-86*
Cc1ncc(/C=C2\C(=O)Nc3ccccc32)[nH]1	-104*
CC(=O)c1ccc(N/C=C\C(=O)c2ccc(C)cc2)cc1	-211*
COc1ccc(N=C2C(=Nc3ccc(OC)cc3)N(c3ccc(N(C)C)cc3)C(=S)N2c2ccc(OC)cc2)cc1	99
O=C(Nc1nc(=O)c2ccccc2s1)c1ccccc1	-157*
Oc1ccccc1/C=N/Nc1nccnc1Cl	88
CCn1c(O)c(/C=C2\C=NN=C2c2ccccc2)sc1=S	67
Cc1nnc2ccc(-c3ccc(NC(=O)c4ccco4)cc3)nn12	-254*
CCc1cc2c(=O)c(-c3nc4ccccc4n3C)c(COCC(=O)O)oc2cc1O	-81*
O=C(Nc1ccc2nc(-c3ccccn3)[nH]c2c1)C1CCCCC1	-144*
COc1ccccc1-c1c(C#N)c(N)nc2c1CCc1ccccc1-2	-196*
Cc1ccccc1C(=O)N1CCN(c2ccc(NC(=O)c3ccc([N+](=O)[O-])o3)cc2)CC1	-168*
COc1cn(-c2ccccc2)nc1C(=O)Nc1ccccc1	-66*
O=C(c1ccccc1)c1ccc2cc(O)ccc2c1	-231*
Fc1cccc2sc(N3CCOCC3)nc12	-80*
COc1ccc(NC(=O)c2cc3sccc3n2Cc2ccc(F)cc2)cc1OC	-76*
SMILES	aSyn UTR act
O=C(Nc1ccc2c(c1)OCO2)C1CCCCC1	-92*
CCCn1c(C)cc(C(=O)COc2ncnc3sccc23)c1C	-150*
C(=N\Nc1nc2ccccc2[nH]1)/c1cccc2cccnc12	73
CCOc1ccccc1NC(=S)/C(=C(\[O-])c1ccc2c(c1)OCCO2)[n+]1ccc(CC)cc1	-64*
COC(=O)Nc1nnc(/C=C/c2ccc(OC)cc2)s1	-109*
O=[N+]([O-])c1ccc(-c2csc(N3CCCCCC3)n2)cc1	-78*
O=Cc1s/c(=N\S(=O)(=O)c2ccccc2)n(CCCCl)c1Cl	70
Cc1ccc(/C=C2\CCC(C3CCCC3)C2=O)cc1 (stereo not given)	-105*
CC(=O)Nc1ccc2nc(NC(=O)c3ccco3)sc2c1	-96*
CC(C)OC(=O)CSc1nc(N)c(C#N)cc1C#N	-118*
O=C(CSc1n[nH]c(-c2ccccc2)n1)Nc1ccc(N2CCOCC2)cc1	-68*
CN(C)c1ccc(CNc2ncc(Br)cc2Br)cc1	-98*
CCOC(=O)N1CCN(C(=O)CSCC(=O)Nc2nc(-c3ccc(-c4ccccc4)cc3)cs2)CC1	-126*
C/C(=N\Nc1nc2ccccc2[nH]1)c1ccc(N2CCOCC2)cc1	-163*
Cc1ccc(-c2nc3ccccc3c(=O)o2)cc1	-84*
Cc1cc(=O)n2nc(-c3ccccc3)sc2n1	-99*
COc1ccc2oc(=O)c(C(=O)N3CCN(c4ccccc4)CC3)cc2c1	-68*
CC(=O)Nc1cccc(/C(C)=N/Nc2nc3ccccc3s2)c1	-224*
O=C(CCl)Nc1cccc(S(=O)(=O)N2CCCCCC2)c1	-92*
COc1ccc(OCc2cc(C(=O)N(C)Cc3nnc(C)o3)no2)c(Cl)c1	-121*
COc1ccccc1C(=O)Nc1ccc2c3c(cccc13)CC2	-118*
COc1ncccc1-c1nnn(-c2ccccc2Br)n1	-88*
Cc1ccc(C2=NN3C(C(=O)c4ccccc4)Oc4ccccc4C3C2)cc1 (stereo not given)	-146*
O=C(Nc1ccc(Cl)cn1)c1ccc2nccnc2c1	-112*
Cc1ccc(NC(=O)Nc2cccc(F)c2)nc1	-176*
SMILES	aSyn UTR act
Cc1cc(C)cc(C(=O)N2CC(=O)Nc3ccccc32)c1	110
CC1=NN(C(N)=S)C(=O)C1N=Nc1ccc(C)c(Br)c1 (stereo not given)	-128*
Cc1cc(C(=O)CSc2cccc[n+]2[O-])c(C)n1-c1ccc(Br)cc1	-150*
CCOc1cc(CNc2ccc3c(c2)OCCO3)cc(Br)c1OCC(N)=O	-66*
Cc1cccc(-n2ncc3c(N4CCC5(CC4)OCCO5)ncnc32)c1	-82*
Oc1ccc(/C=N/Nc2ccnc3cc(Cl)ccc23)cc1O	-78*
O=C(CNC(=O)c1ccc(Br)cc1)c1ccccc1	-94*
